Source: PubChem BioAssay (NCI)
This is part of a sample that, as a whole, favours compounds with a hit. Of some 83,000 tested, about 20% had one in any assay.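 Cell lines were cultured in 96-well plates, exposed to a single compound concentration, and assessed for percent growth 48 hours later.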 Unmarked numbers belong to inactive results. The source made the active and inactive calls. How the source made its calls: active means growth percent below 10; inactive means the rest.

test system: MDA-MB-468 breast; test: NCI-60 one-dose screen, 48 h (100 = growth as untreated, 0 = no growth, -100 = all killed); conditions: 10 µM unless noted

Row | SMILES | growth
1 | COc1cc(NC2CCC(=O)N2c2ccc(Cl)cc2Cl)cc(OC)c1OC (stereo not given) | 110%
2 | CCOC(=O)CCC(NC(=O)c1ccc(N)cc1)C(=O)OCC (stereo not given) | 102%
3 | COc1ccc2c(NCCCCCCCCNc3c4ccccc4nc4cc(OC)ccc34)c3ccccc3nc2c1 | -100% (active)
4 | COc1ccc(-c2nc(-c3ccccc3)c(-c3ccccc3)[nH]2)cc1OC1CCCCC1 | 73.1%
5 | CC(C)c1[nH]nc2c(NCc3ccc(-c4ccccn4)cc3)nc(SCCN(C)C)nc12 | -50.1% (active)
6 | Cc1cc(C(=O)/C=C/c2ccc[nH]2)ccc1-n1ccc(C(F)(F)F)n1 | 90.2%
7 | C=C(C)[C@@H]1CC[C@]2(C(=O)NC3CCCCC3)CC[C@]3(C)[C@H](CC[C@@H]4[C@@]5(C)CC[C@H](N)C(C)(C)[C@@H]5CC[C@]43C)[C@@H]12 | 103%
8 | CC(=O)CC(c1ccccc1)c1c(C)[nH]c2ccccc12 (stereo not given) | 106%
9 | COC(=O)c1ccc(NC(N)=NCC(C)(C)COc2ccc(C(F)(F)F)cc2)nc1 | 17.1%
10 | O=C1c2ccccc2CCC12OC2c1cn(-c2ccccc2)nc1-c1ccc(Cl)cc1 (stereo not given) | 92.5%
11 | Cn1ncc(Cl)c1-c1cc(C(=O)N[C@H](CN)Cc2ccc(F)c(F)c2)oc1Cl | -69.6% (active)
12 | O=C1Nc2ccc(Br)cc2/C1=N/c1nc(-c2ccccc2)cs1 | 99.8%
13 | CCOC(=O)c1ccc2c(c1)[n+](=O)c(C(=O)c1ccc3ccccc3c1)c(C(F)(F)F)n2[O-] | -92.6% (active)
14 | C#C[C@]1(O)CC[C@H]2[C@@H]3CC=C4c5nc(Nc6ncccn6)sc5CC[C@]4(C)[C@H]3CC[C@@]21C | 75.5%
15 | CCCCNC(=O)c1ccccc1C | 82.3%
16 | C=C1C(=O)O[C@H]2[C@H]1CC/C(COC(=O)/C=C\C(=O)NCc1ccc(Cn3c(=O)sn(-c4ccc(C#N)cc4)c3=O)cc1)=C\CC[C@@]1(C)O[C@@H]21 | -87.6% (active)
17 | CC[C@]1(O)CC2CN(CCc3c([nH]c4ccccc34)[C@@](C(=O)OC)(c3cc4c(cc3OC)N(C)[C@H]3[C@@](O)(C(=O)OC)[C@H](OC(C)=O)[C@]5(CC)C=CCN6CC[C@]43[C@@H]65)C2)C1 (stereo not given in full) | 16.1%
18 | O=C(Nc1ccc2cc3ccc(NC(=O)N4CCCCCC4)cc3nc2c1)N1CCCCCC1 | -48.5% (active)
19 | Fc1ccc(Nc2nc(Nc3ccc(-c4nc5ccccc5[nH]4)cc3)nc(N3CCCC3)n2)cc1 | 83.6%
20 | N#CC1=C(N)Oc2c(sc3c(Br)cccc23)C1c1ccccn1 (stereo not given) | 25.6%

Row | SMILES | growth
21 | CCn1cc(C(=O)N/N=C/c2ccccc2)c(=O)c2cc(F)c(N3CCNC(C)C3)c(F)c21 (stereo not given) | 30.4%
22 | CCCCC(C#N)C(N)=O (stereo not given) | 119%
23 | COc1ccc2c(c1)[nH]c(=O)c1c3cccc(F)c3cn21 | 51.8%
24 | C=C1c2c(Cl)ccc(O)c2C(O)=C2C(=O)[C@]3(O)C(O)=C(C(N)=O)C(=O)[C@@H](N(C)C)[C@@H]3[C@@H](O)[C@H]12 | -4.52% (active)
25 | Cc1cn(C2CC(F)C(CO)O2)c(=O)[nH]c1=O (stereo not given) | 90.7%
26 | C[C@H](NC(=O)[C@@H]1CSSC[C@@H](NC(=O)c2nc3ccccc3cc2O)C(=O)NCC(=O)N1C)c1ccccc1 | 41.4%
27 | CCOC(=O)c1c2c(n(-c3ccc(C#N)cc3)c1-c1ccccc1)C=CCC2 | 88.9%
28 | Cc1cccc(/C=N/n2c(-c3ccc(Cl)cc3)nc3c(Br)cc(Br)cc3c2=O)c1 | 46.7%
29 | CCCCn1c(-c2cccc(OC)c2)nc2cc(OC)c(OC)cc2c1=O | 107%
30 | Cc1ccc(Cc2ccc(C)cc2)cc1 | 96.8%
31 | CCOC(=O)C(C)C(C)(O)c1ccccc1 (stereo not given) | 96.3%
32 | Clc1ccc(-c2nc(NCCc3ccccc3)nc3c(NCCc4ccccc4)cnn23)cc1 | 47.8%
33 | C=CCn1c(SCC(=O)Nc2cccc(C(=O)/C=C/c3cccc([N+](=O)[O-])c3)c2)nc2ccccc2c1=O | 89.2%
34 | COc1ccc(NC(=O)CCl)cc1 | 73.6%
35 | CN1C(=O)/C(=C/c2ccc(C(=O)Nc3ncc(Cc4cc(Cl)ccc4Cl)s3)cc2)SC1=S | 44.2%
36 | O=C1COCCN1c1ccc(NCc2cn(Cc3ccc(F)cc3)c3ccccc23)cc1 | -66.9% (active)
37 | CC(C)(C)n1cc(-c2ccnc(NCCCNS(=O)(=O)c3cccc4ccccc34)c2)c(-c2cccc(O)c2)n1 | 10.7%
38 | CCCCCCCCCCCCCCCCCCOc1ccccc1CC(=O)OCC[N+]1(C)CCCCC1 | -10.3% (active)
39 | CN(C)Cc1cn(-c2ncc(-c3ccc(C(F)(F)F)cc3)c(NC3CCCCCC3)n2)nn1 | 82.9%
40 | CCCC(=O)CC(C)=O.CCCC(=O)CC(C)=O.[Cu] | 107%
